Measurements published in PMC4552634, “A New Set of Chemical Starting Points with Plasmodium falciparum Transmission-Blocking Potential for Antimalarial Drug Discovery” (PLoS ONE, 2015).
Screen size: about 13,000 compounds; about 3,200 (25%) showed an effect of 50% or more. The list shows a part of the results.

These molecules were tested on P. falciparum stage V gametocytes. Details: 48 h, 5 µM; inhibitor.
Set-up: BacTiter-Glo ATP luminescence viability of purified stage V gametocytes in 384-well plates, per cent inhibition versus DMSO

In order of rising “% Inhibition” value:
1. c1ccc(C23N=C(Nc4nc5ccccc5[nH]4)NC2(c2ccccc2)NC(Nc2nc4ccccc4[nH]2)=N3)cc1 (centres unmarked) [TCMDC-139082]  -85.59%
2. Cc1cc2nc(NC3=NC4(c5ccccn5)N=C(Nc5nc6cc(C)c(C)cc6[nH]5)NC4(c4ccccn4)N3)[nH]c2cc1C (centres unmarked) [TCMDC-139105]  -75.39%
3. CN(CCC(CCN1CCC(c2c[nH]c3ccccc23)CC1)c1ccccc1)C(=O)Nc1ccc(Cl)c(Cl)c1 (centres unmarked) [TCMDC-139625]  -72.07%
4. O=C(/C=C/c1ccc(Cl)c(Cl)c1)NCc1ccc(CN2CCC(c3c[nH]c4ccccc34)CC2)cc1 [TCMDC-139405]  -66.38%
5. O=C(NCCCCCN1CCC(c2c[nH]c3ccccc23)CC1)Nc1ccc(Cl)cc1Cl [TCMDC-139166]  -62.24%
6. O=C(/C=C/c1ccc(Cl)c(Cl)c1)NCCCCCN1CCCN(C(=O)Nc2ccc(Br)cc2)CC1 [TCMDC-135761]  -59.24%
7. O=C(/C=C/c1ccc(Cl)c(Cl)c1)NCCCCCN1CCCN(C(=O)Nc2ccc(OC(F)F)cc2)CC1 [TCMDC-135756]  -55.78%
8. C=CCc1ccccc1OCC(O)CN(C1CCCCC1)C1CCCCC1 (centres unmarked) [TCMDC-123906]  -42.05%
9. O=C(/C=C/c1cccc(OC(F)(F)F)c1)NCCCCCN1CCC(c2c[nH]c3ccccc23)CC1 [TCMDC-139190]  -40.78%
10. COc1cc2nc(N(C)Cc3cccc(I)c3)nc(N)c2cc1OC [TCMDC-131898]  -39.77%
11. CN(CCN1CCC(c2c[nH]c3ccccc23)CC1)C(=O)OCCCCCNC(=O)/C=C/c1ccc(Cl)c(Cl)c1 [TCMDC-139374]  -36.9%
12. CCOc1ccc(C(=O)N2CCOC(CCN3CCC4(CCc5ccccc54)CC3)(c3ccc(Cl)c(Cl)c3)C2)cc1 (centres unmarked) [TCMDC-135339]  -28.45%
13. COc1ccc2[nH]c(C(=O)Nc3ccc4nc(-c5ccccc5)[nH]c4c3)cc2c1 [TCMDC-134305]  -25.97%
14. O=C(/C=C/c1cc(C(F)(F)F)ccc1F)NCCCCCN1CCC(c2c[nH]c3ccccc23)CC1 [TCMDC-140010]  -22%
15. COc1ccccc1-n1ccnc1SCC(=O)Nc1cc(C(F)(F)F)ccc1Cl [TCMDC-123823]  -21.34%
16. Cc1cc(N[C@@H](CC(C)C)C(=O)Nc2ccccc2)nc(Nc2ccccc2)n1 [TCMDC-134743]  -20.12%
17. CCc1cc(OC)c(C(=O)NC2CCN(C[C@H](O)c3ccnc4ccc(OC)cc34)CC2)cc1Br [TCMDC-141169]  -16.9%
18. CC(C)(C)OC(=O)N1CCN(c2ccccc2NC(=O)c2cccc(C(F)(F)F)c2Oc2ccc(F)cc2)CC1 [TCMDC-140951]  -16.31%
19. CCCn1c(SCC(=O)Nc2cc(Cl)ccc2Cl)n[nH]c1=O [TCMDC-123548]  -15.86%
20. COc1cc(Cc2cnc(N)nc2N)cc(OCCCCC#N)c1OC [TCMDC-138035]  -14.37%
21. C=CC[C@H](C[C@H](O)[C@H](Cc1ccccc1)NC(=O)c1ccc(-c2cccnn2)cc1)C(=O)NC1CCCCC1 [TCMDC-141421]  -14.32%
22. O=C(/C=C/c1ccc(Cl)c(Cl)c1)NCCCCCN1CCC(c2cn[nH]c2-c2ccccc2)CC1 [TCMDC-139493]  -12.94%
23. CCN(CCCN1CCCCC1)c1cc(C)nc(Nc2ccc(C(C)C)cc2)n1 [TCMDC-132454]  -8.614%
24. CN1CCN(c2ccc(-c3cc(-c4cc(F)c(F)c(F)c4)cnc3N)cc2)CC1 [TCMDC-133345]  -8.308%
25. Cc1ccc(NCc2cccc(F)c2)cc1S(=O)(=O)N[C@@H]1CCN(C#N)C1 [TCMDC-134125]  -7.553%
26. O=C(/C=C/c1ccc(Cl)c(Cl)c1)NCCCCN1CCC(c2c[nH]c3ccccc23)CC1 [TCMDC-139333]  -7.285%
27. COc1ccc(-n2ccnc2SCC(=O)Nc2cccc(C(F)(F)F)c2)c(OC)c1 [TCMDC-123545]  -5.921%
28. COC(=O)c1c(C#N)c(OC)cc(O)c1CSC[C@@H](CN1CCCCC1)Nc1nc(-c2ccc([N+](=O)[O-])cc2)cs1 [TCMDC-138652]  -4.34%
29. CCNc1cc(C)nc(Nc2ccc(NC(=O)C3CCCC3)cc2)n1 [TCMDC-124980]  -0.5513%
30. O=C(NC1CCN(Cc2ccccc2)CC1)c1cccc(Nc2nc(-c3ccccc3)cs2)c1 [TCMDC-136774]  0.9462%
31. O=C(/C=C/c1cccc(Br)c1)NCCCCCN1CCC(c2c[nH]c3ccccc23)CC1 [TCMDC-139233]  3.439%
32. CC(NC(=O)c1cc(-c2ccccc2)nc2c1cnn2C(C)C)C1CC1 (centres unmarked) [TCMDC-125054]  5.318%
33. CC(C)n1ncc2c(C(=O)N3CCCCCC3)cc(-c3ccccc3)nc21 [TCMDC-125259]  6.769%
34. O=C(/C=C/c1ccc(Cl)c(Cl)c1)NCCCCCN1CCCC(c2c[nH]c3ccccc23)C1 (centres unmarked) [TCMDC-139481]  8.151%
35. CC(C)(C)Nc1cc(C(=O)N[C@@H](Cc2ccccc2)[C@H](O)CNC2CCOCC2)cc(N2CCCCS2(=O)=O)c1 [TCMDC-135686]  8.531%
36. c1cn(-c2ccc(CNc3nccc(Nc4ccc(OCCN5CCOCC5)cc4)n3)cc2)cn1 [TCMDC-134665]  13.33%
37. CCOc1ccccc1CON1C(N)=NC(N)=NC1(C)C [TCMDC-131583]  17.24%
38. CC1(C)N=C(N)N=C(N)N1c1ccc(Br)cc1 [TCMDC-123959]  18.18%
39. CCCNC[C@@H](O)[C@H](Cc1ccccc1)NC(=O)c1cc(NCC)cc(N2CCCCS2(=O)=O)c1 [TCMDC-135269]  19.71%
40. CCCCCCP(=O)(COc1ccc(CCN(CC(O)COc2cccc3[nH]c(C(N)=O)cc23)CC(O)COc2cccc3[nH]c(C(N)=O)cc23)cc1)OCCCC (centres unmarked) [TCMDC-139041]  20.08%
41. O=C(/C=C/c1ccc(Cl)c(Cl)c1)NCCC(CN1CCC(c2c[nH]c3ccccc23)CC1)c1ccccc1 (centres unmarked) [TCMDC-139621]  20.48%
42. CN(C)CCOc1cc(NC(=O)Nc2ccc(-c3ccncc3)c3ccccc23)ccc1I [TCMDC-139118]  23.38%
43. C[C@@H](COc1ccc(-c2ccccc2)cc1)CON1C(N)=NC(N)=NC1(C)C [TCMDC-124029]  25.59%
44. C=Cc1ccccc1C1(O)CCN(CCCCNC(=O)c2ccc(-c3ccc(C#N)cc3)cc2)CC1 [TCMDC-135786]  28.95%
45. Cn1c(NC(=O)C2CCCN(C(=O)c3ccc(O)c(-c4ccc(Cl)c(Cl)c4)c3)C2)nc2ccccc21 (centres unmarked) [TCMDC-140896]  30.61%
46. COc1cc2c(cc1S(=O)(=O)c1ccc(NC(=O)Nc3ccc(F)cc3)cc1)CCN(C)CC2 [TCMDC-141793]  32.2%
47. Cc1cccc(-n2c(=O)c3c4c(sc3n3c(SCCC(C)C)nnc23)CCCC4)c1 [TCMDC-125651]  34.66%
48. COc1cccc(C(=O)OC2=C3CCC(=O)C3(C)CCC2=O)c1 (centres unmarked) [TCMDC-131633]  39.81%
49. O=C(/C=C/c1ccc(Cl)c(Cl)c1)NCCCN1CCC(c2c[nH]c3ccccc23)CC1 [TCMDC-139332]  45.36%
50. CNCc1ccc(CN(C)c2nc(N)c3cc(OC)c(OC)cc3n2)cc1 [TCMDC-131896]  48.14%
51. Cn1c(NC2=NC3(c4ccccn4)N=C(Nc4nc5ccccc5n4C)NC3(c3ccccn3)N2)nc2ccccc21 (centres unmarked) [TCMDC-139096]  50.49%
52. CN(CCN1CCC(c2c[nH]c3ccccc23)CC1)c1ccc(-c2nc3cc(Cl)c(Cl)cc3[nH]2)cc1 [TCMDC-139373]  50.88%
53. COc1ccccc1-n1ccnc1SCC(=O)Nc1cccc(C(F)(F)F)c1 [TCMDC-123546]  51.1%
54. OC(CN1c2ccccc2Sc2ccccc21)CN(C1CCCCC1)C1CCCCC1 (centres unmarked) [TCMDC-125553]  51.78%
55. COc1cc2nc(N(C)Cc3cc4c(Cl)cccc4s3)nc(N)c2cc1OC.Cl [TCMDC-131890]  62.52%
56. CC(C)n1ncc2c(C(=O)N3CCCc4ccccc43)cc(-c3ccccc3)nc21 [TCMDC-125456]  70.11%
57. O=C(/C=C/c1ccc(Cl)c(Cl)c1)NCC[C@@H]1C[C@H]1CCN1CCC(c2c[nH]c3ccccc23)CC1 [TCMDC-139466]  86.41%
58. O=C(/C=C/c1ccc(Cl)cc1Cl)NCCCCCN1CCC(c2c[nH]c3ccccc23)CC1 [TCMDC-139696]  89.84%
59. O=C(/C=C/c1ccc(Cl)c(Cl)c1)NCCCCCN1CCC(c2c[nH]c3ccccc23)CC1 [TCMDC-139172]  95.4%
60. O=C(/C=C/c1cccc(Cl)c1)NCCCCCN1CCC(c2c[nH]c3ccccc23)CC1 [TCMDC-139211]  97.27%
61. O=C(/C=C/c1ccc(Cl)cc1)NCCCCCN1CCC(c2c[nH]c3ccccc23)CC1 [TCMDC-139234]  97.27%
62. O=C(/C=C/c1ccc2ccccc2c1)NCCCCCN1CCC(c2c[nH]c3ccccc23)CC1 [TCMDC-139206]  99.19%
63. COc1ccc(CNCc2ccccc2)cc1-c1ccc(S(=O)(=O)NCCN2CCCC2)cc1 [TCMDC-132247]  102%
64. O=C(/C=C/c1ccc(Cl)c(Cl)c1)NCCCCCN1CCC(c2c[nH]c3c(-c4ccccc4)cccc23)CC1 [TCMDC-139399]  108%
65. COc1ccc(CNCc2ccc(F)cc2)cc1-c1ccc(S(=O)(=O)NCCN2CCCC2)cc1 [TCMDC-132294]  108.8%
